# Assay outcomes from PubChem.
# HepG2 viability = counter-screen for TGF-b inhibitors: cytotoxicity in HepG2 cells; HepG2 CAGA-GFP viability, ATP luminescence, 18 h; Potency, µM (highest dose often 46.1 µM), most hits filed as cytotoxic; 0.76% of 410,000 active; AID 588856
#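 HepG2 CAGA-GFP cells (1000/well, DMEM with 1% FBS) received compound, then TGF-beta at 500 pg/mL final, and were incubated 18 hours at 37 degrees C. Viability was read by CellTiter-Glo luminescence. Media-only wells were set as complete cell-killing and DMSO as no toxicity.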
# HT1080-NT tox = kills 2HG-producing HT-1080-NT fibrosarcoma cells. HT-1080-NT fibrosarcoma viability, CellTiter-Glo ATP luminescence, 48 h. Potency, µM (highest dose often 46.1 µM), actives largely listed as cytotoxic. 1.6% of 360,000 active;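 also: NT is the 2HG producing partner of a matched IDH1 knockdown line; nearly all actives have a fitted effect of over 55% in size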
#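 Viability of the 2HG-overproducing fibrosarcoma line after 48 hours of compound exposure at 37 degrees C was determined by luminescence with CellTiter-Glo, and concentration-effect curves were then fitted and categorized.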
# HT1080 IDH1KD tx = toxicity to HT-1080 IDH1 knockdown cells (counter line); HT-1080 IDH1 knockdown viability, ATP luminescence, 48 h; Potency, µM (top dose mostly 46.1 µM), usual class: cytotoxic; 2% of 360,000 active
#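 CellTiter-Glo luminescence after 48 h compound exposure at 37 degrees C of IDH1-knockdown HT-1080 cells in 5% FBS RPMI. %Activity scaled between DMSO wells and cell-free media wells, with curves fitted and assigned curve classes.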
# DT40 TDP1 CPT = growth inhibition of DT40 Tdp1-/-;hTDP1 cells with camptothecin (screen for TDP1 inhibitors). AID 686979. 12% of 420,000 active. chicken DT40 Tdp1-/-;hTDP1 cells + 20 nM CPT, ATP luminescence, 48 h. Potency, µM (doses to about 46.2 µM), usual class: inhibitors; also: nearly all actives have a fitted effect of over 55% in size
#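 Chicken DT40 Tdp1-/- cells stably complemented with human TDP1 were seeded at 400 cells/well in medium containing 20 nM camptothecin, exposed to pin-transferred compounds, and grown at 37 °C for at least 48 hr. Viability was read as ATP luminescence.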
# TDP1 cell noCPT = qHTS for Inhibitors of human tyrosyl-DNA phosphodiesterase 1 (TDP1): qHTS in cells in absence of CPT; Potency, µM (highest dose often 46.2 µM), hits mostly inhibitors; AID 686978, 2013; 15% of 420,000 active; DT40 Tdp1-/- hTDP1 cells, no CPT, ATP luminescence, 48 h; also: nearly all actives have a fitted effect of over 55% in size
#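 No-CPT arm: Tdp1-/-;hTDP1 DT40 cells (400/well) plus compounds, incubated ≥48 hr at 37 °C. Readout CellTiter-Glo luminescence.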
# TGFb inhibitor = inhibitors of TGF-b signaling; HepG2 CAGA-GFP TGF-b/SMAD3 reporter, GFP fluorescence, 18 h; TGF-beta stimulated, 500 pg/mL final; Potency, µM (series often up to 46.1 µM), actives largely listed as inhibitors; 1.2% of 410,000 active; AID 588855; also: nearly all actives have a fitted effect of over 65% in size
#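 GFP signal (ex488/em500-530) from TGF-beta-stimulated HEPG2 CAGA-GFP cells, 500 pg/mL final, 18 h at 37 degrees C in DMEM plus 1% FBS, normalized to unstimulated and DMSO-stimulated controls.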
# A number is an active result; 0 = inactive; ? = inconclusive; - = not tested or not shown; [ ] = remark or other dose. Rows were chosen to be rich in hits. Some 17% of all compounds tested hit in one or more screens of this group. Calls follow the shape of the dose curve; as a rule, active = well fitted curve in the direction sought with a large enough effect; inconclusive = small, poorly fitted or top-dose-only effect, or another doubt; inactive = no such curve, though single readings can be large; an effect the other way counts as inactive or inconclusive.
SMILES,HepG2 viability,HT1080-NT tox,HT1080 IDH1KD tx,DT40 TDP1 CPT,TDP1 cell noCPT,TGFb inhibitor
O=[N+]([O-])c1cccc(N/N=C/c2ccc(N3CCOCC3)cc2)c1,0,0,?,18.4µM,16.4µM,0
CN(C)C(=O)c1ccc(-c2nc(Nc3ccccc3)c3ccccc3n2)cc1,-,-,-,?,16µM,-
COc1ccccc1-c1cc(C(F)(F)F)nc(S(=O)(=O)CCCC(=O)NCc2ccc(F)cc2)n1,14.1µM,9.2µM,16.4µM,2.91µM,4.11µM,?
Cc1cccc(-n2c(O)c(C=NC3CCS(=O)(=O)C3)c3ccccc3c2=O)c1 (stereo not drawn),0,0,0,13µM,?,0
COc1cccc(C(=O)COc2ccc3c(C)cc(=O)oc3c2)c1,0,0,?,3.3µM,2.3µM,0
C=C1CCC2C(C)(CO)C(O)CCC2(C)C1C/C=C1\C(=O)OCC1O (stereo not drawn),-,0,0,4µM,5µM,-
CCOc1ncccc1C(=O)NCC(c1ccco1)N1CCCCC1 (stereo not drawn),0,0,0,20.6µM,?,0
Cc1noc(C)c1COc1ccccc1C(=O)N1CCN(S(=O)(=O)c2ccccc2Br)CC1,0,0,0,16µM,21µM,?
N#C/C(=C/c1ccc(F)cc1)c1nnc(NC(=O)c2ccccc2)s1,0,0,0,?,0,0
CC(C)Oc1ccc(CNC(=O)c2sc3ncccc3c2-n2cccc2)cc1,0,-,-,20.6µM,18.4µM,0
CCN(CC)c1cc(C)c2cc(NC(=O)c3cccc(OC)c3)ccc2n1,0,-,-,?,?,?
NC(=S)N/N=C/c1ccc(C(F)(F)F)cc1,0,?,21µM,21µM,16µM,0
COc1cccc(C2C(C(=O)Nc3ccc(Cl)cc3)=C(C)Nc3nc4ccccc4n32)c1 (stereo not drawn),0,-,-,20.6µM,0,0
CC(C)OC(=O)CSc1nc(Cc2cccs2)nc2ccccc12,0,0,0,0,?,0
CCOc1ccc(CNn2nnnc2N)cc1,0,0,0,0,?,0
COCCCNC(=O)c1cnn(-c2ccccc2Cl)c1C1CCN(C(=O)OC(C)(C)C)CC1,0,-,-,?,0,0
CCOC(=O)c1ccc(S(=O)(=O)N2CCN(C(=O)c3nn(C)c(=O)c4ccccc34)CC2)cc1,0,0,0,0,?,0
O=C(Nc1ccc(F)c(Cl)c1)C1Cc2c(-c3ccccc3Oc3ccccc3)ccnc2O1 (stereo not drawn),0,13µM,0,?,?,?
CC(=O)Nc1ccc(S(=O)(=O)N2CCCC2)cc1,0,0,0,?,0,0
O=C(Nc1cccs1)Nc1c(F)cc(F)cc1Br,0,0,0,7.3µM,23µM,0
O=C(Cn1c(=O)n(Cc2ccc(F)cc2)c(=O)c2sc3ccccc3c21)NCc1ccccc1Cl,0,-,-,?,?,0
CCC(NC(=O)c1cc(COc2ccc(C)nc2)on1)c1ccc(C)cc1 (stereo not drawn),0,?,0,16.4µM,?,0
O=C(Cn1nc([N+](=O)[O-])nc1Br)NC(c1ccccc1)c1ccccc1,0,0,0,20.6µM,16.4µM,0
CC(=O)N1C(C(=O)O)Cc2c([nH]c3ccccc23)C1C (stereo not drawn),0,0,0,0,0,0
CS(=O)(=O)N(CC(=O)N1CCCC1)Cc1ccc(Cl)cc1,0,0,0,0,0,0
SMILES,HepG2 viability,HT1080-NT tox,HT1080 IDH1KD tx,DT40 TDP1 CPT,TDP1 cell noCPT,TGFb inhibitor
Cc1cc(C(=O)CN2C(=O)C(=O)N(CC(C)C)C2=O)c(C)n1C1CC1,0,0,0,0,0,0
COc1ccc(-n2cc(C(=O)c3cc4ccccc4oc3=O)c(C(C)=O)n2)cc1,0,0,0,23µM,?,0
CCOC(CCNC(=O)c1cn(CC(C)C)c(=O)c2c1c1ccccc1n2C)OCC,0,0,0,0,0,0
CC1Cc2ccccc2N1C(=O)C1CCCN(S(=O)(=O)c2cccc3cccnc23)C1 (stereo not drawn),0,0,0,13µM,13µM,0
Fc1ccc2c(c1)-c1c(cnc3cc(-c4ccc(Cl)cc4)nn13)CO2,0,-,-,0,0,0
O=C(OCc1ccccc1)N1CCC2CC1c1cc(N3CCCCC3)ccc12 (stereo not drawn),0,0,0,?,?,0
CCOc1ccc(C(=O)NC(=S)Nc2ccc(N3CCC(C)CC3)cc2)cc1[N+](=O)[O-],0,0,0,?,12µM,0
Cc1cc(C)c2c(CCl)cc(=O)oc2c1,0,?,1.3µM,0.92µM,0.92µM,?
O=C(/C=C/c1ccc(F)cc1)NC(=S)Nc1ccccc1C(=O)NC1CCCCC1,0,0,0,16.4µM,13µM,0
CCN(CC)c1cc(C)c2cc(NC(=O)/C=C/c3ccc(C)cc3)ccc2n1,0,-,-,5.8µM,5.2µM,0
COc1ccccc1C(=O)c1cn(CC(=O)Nc2ccccc2F)c2nc(C)ccc2c1=O,0,-,-,0,0,0
COC(=O)c1ccc(OCC2c3cc(OC)c(OC)cc3CCN2C(=O)c2ccc(OC)cc2)cc1 (stereo not drawn),0,-,-,?,?,0
O=C(NCc1cccnc1)Nc1ccc(Cl)cc1,0,0,0,0,0,0
CCOc1ccc(OCCNC(=O)c2cc(C3CC3)nc3c2cnn3C(C)C)cc1,0,0,0,16.4µM,5.17µM,12.6µM
Cc1ccc(/C=C2/Sc3ccc(C(=O)NCCN4CCOCC4)cc3NC2=O)cc1,0,0,0,0,?,0
Cc1ccc(NC(=O)CN(C)C(=O)COc2cccc3cccnc23)cc1,0,0,0,3.7µM,2.9µM,?
Cc1cccc(-n2c(O)c(C=NC3CCS(=O)(=O)C3)c3ccccc3c2=O)c1C (stereo not drawn),0,0,0,5.2µM,?,0
COCCCn1c(SCC(=O)OC2CCCCC2)nnc1-c1ccco1,0,0,0,0,0,0
Cc1ccc(S(=O)(=O)CCC(=O)OCC(=O)Nc2ccc(N3CCOCC3)cc2)cc1,0,0,0,0,0,0
Cc1cccc(NC(=S)N=Nc2c(O)n(CN3CCOCC3)c3ccccc23)c1C,0,0,0,5.8µM,5.8µM,2.2µM
COC(=O)c1cc2oc(C)cc2n1CC(=O)Nc1cc(Cl)ccc1OC,0,-,-,?,0,0
CCO[C@H]1OC(C(=O)N2CCN(Cc3ccc4c(c3)OCO4)CC2)=C[C@@H](C(C)(C)C)[C@@H]1CCCO,0,0,0,?,?,?
